According to PubChem BioAssay (EPA / NIEHS):
Inconclusive results are not listed. More than one record can exist for a structure, and the calls need not agree. Calls of active or inactive are those of the source. The calls were made as follows: active = hit-call score of the fitted dose curve at least 0.9, where 1 is the maximum; inconclusive = response in the unintended direction; inactive = score below 0.9.

Legend:
[1] = biological target: Cellular tumor antigen p53 (Homo sapiens) (UniProt P04637); experiment: TOX21_p53_BLA_p2_ratio: Tox21 HCT-116 p53 Agonism Beta-lactamase Assay, Ratio, Phase 2 (AID 2283592)
In short: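 Read-out is the blue/green (460/530 nm, 405 nm excitation) ratio after 2 h CCF4-AM loading, fitted as gain versus DMSO. Compounds, pinned at 217-fold dilution from DMSO stocks, stayed 16 h on HCT-116 beta-lactamase reporter cells seeded 5 h earlier.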

[2] = biological target: Cellular tumor antigen p53 (Homo sapiens) (UniProt P04637); experiment: TOX21_p53_BLA_p3_ratio: Tox21 HCT-116 p53 Agonism Beta-lactamase Assay, Ratio, Phase 3 (AID 2283596)
In short: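 Cells were seeded at 4000/well, rested 5 h at 37C, then dosed with DMSO compound solutions (217-fold dilution) for 16 h. CCF4-AM substrate was loaded for 2 h at room temperature, and the 460/530 nm emission ratio was fitted for gain of signal versus DMSO.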

[3] = TOX21_p53_BLA_p4_viability: Viability Assessment in the Tox21 HCT-116 p53 Agonism Beta-lactamase Assay, Phase 4 (AID 2283597);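 also: hits lower the luminescence signal meaning cytotoxicity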
In short: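 Cytotoxicity as reduced cellular ATP (CellTiter-Glo luminescence, 30 min room temperature), measured in the same wells following the CCF4 FRET p53 reading. Human HCT-116 cells received compounds in DMSO (217-fold dilution) for 16 h.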

[4] = biological target: Cellular tumor antigen p53 (Homo sapiens) (UniProt P04637); experiment: TOX21_p53_BLA_p5_ratio: Tox21 HCT-116 p53 Agonism Beta-lactamase Assay, Ratio, Phase 5 (AID 2283599)
In short: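 HCT-116 cells carrying a p53-inducible beta-lactamase reporter were seeded at 4000 cells/well and dosed after 5 h with compound in DMSO (217-fold dilution). After 16 h at 37C, CCF4-AM substrate was added for 2 h, and the 460/530 nm emission ratio was scored as gain-of-signal versus DMSO.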

[5] = biological target: Cellular tumor antigen p53 (Homo sapiens) (UniProt P04637); experiment: TOX21_p53_BLA_p4_ratio: Tox21 HCT-116 p53 Agonism Beta-lactamase Assay, Ratio, Phase 4 (AID 2283601)
In short: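 HCT116 cells carrying an inducible beta-lactamase reporter were plated at 4000 cells/well, rested 5 h, then exposed to compounds in DMSO (217-fold dilution) for 16 h at 37C. CCF4-AM substrate was loaded 2 h at room temperature; 460/530 nm emission ratio scored gain-of-signal versus DMSO.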

[6] = TOX21_p53_BLA_p3_viability: Viability Assessment in the Tox21 HCT-116 p53 Agonism Beta-lactamase Assay, Phase 3 (AID 2283593);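 also: cells exposed to compound for 16 h before reading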
In short: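 HCT-116 cells (4000/well) rested 5 h at 37C, then got DMSO compounds by pin tool (217-fold dilution) for 16 h at 37C, 5% CO2. After the bla read, CellTiter-Glo was added and luminescence read at 30 min, room temperature.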

[7] = TOX21_p53_BLA_p5_viability: Viability Assessment in the Tox21 HCT-116 p53 Agonism Beta-lactamase Assay, Phase 5 (AID 2283600)
In short: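 Viability came from CellTiter-Glo ATP luminescence, read after 30 min at room temperature. Before this, HCT-116 p53-bla cells (4000/well) had 16 hours of compound exposure at 37C, with DMSO stocks diluted 217-fold on transfer.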

[8] = system: Thyroperoxidase (TPO), gene 54314; experiment: CCTE_Simmons_AUR_rTPO: CCTE's Amplex UltraRed Assay for Thyroperoxidase (TPO) Inhibition, Simmons Lab (AID 2283662);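 as to AC50: potency for loss of signal meaning inhibition of peroxidase activity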
In short: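 Rat thyroid microsomal TPO + 25 uM AUR in 200 mM K phosphate; cpd 5 nM–87.5 uM [final], 8 conc, 0.5% DMSO; 300 uM H2O2 starts rxn; 37C dark 30 min; endpoint FI 544/590 nm; n=3.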

[9] = CCTE_Simmons_CellTiterGLO_HEK293T: Viability Assessment in CCTE's Assays for Thyroperoxidase (TPO) Inhibition, Simmons Lab (AID 2283665)
In short: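 Luciferase-coupled ATP content after 24 h exposure gives viability; 8-point series from 5 nM to 87.5 uM final in 0.5% DMSO. Human HEK293T cells, 1% FBS medium, three biological replicates, dichlone positive control.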

Measured: AC50

Sequence of Cellular tumor antigen p53 (Homo sapiens) (P04637 whole entry, looked up): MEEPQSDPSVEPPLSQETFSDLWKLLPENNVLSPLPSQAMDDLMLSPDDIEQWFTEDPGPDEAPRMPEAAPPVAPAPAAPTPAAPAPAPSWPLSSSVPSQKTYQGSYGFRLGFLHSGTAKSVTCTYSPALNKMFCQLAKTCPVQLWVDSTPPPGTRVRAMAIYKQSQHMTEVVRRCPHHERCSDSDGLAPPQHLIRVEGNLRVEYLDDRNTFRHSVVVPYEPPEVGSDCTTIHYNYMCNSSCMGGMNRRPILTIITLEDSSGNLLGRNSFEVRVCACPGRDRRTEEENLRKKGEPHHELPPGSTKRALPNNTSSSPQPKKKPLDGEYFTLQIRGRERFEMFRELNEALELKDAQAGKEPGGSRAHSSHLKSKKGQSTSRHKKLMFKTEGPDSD

CC=CC(=O)N(CC)c1ccccc1C
inactive: [1] | [2] | [3] | [4] | [5]

CC1=NN(c2cc(S(=O)(=O)O)ccc2Cl)C(=O)C1N=Nc1ccccc1 (stereo unspecified)
inactive: [1] | [2] | [3] | [4] | [5]

CCOC(=O)CC
inactive: [1] | [6] | [4] | [7] | [5]

CCOc1ccc(N)c([N+](=O)[O-])c1
inactive: [1] | [6] | [4] | [7]

C=CCOCC(O)CCl (stereo unspecified)
inactive: [1] | [6] | [4] | [7] | [5]

Cc1ccccc1C
inactive: [1] | [6] | [4] | [7] | [5]

C=C[Si](C)(C)O[Si](C)(C)C=C
inactive: [1] | [2]

O=C1CCCC1
not listed: [6] | [8] | [9]
inactive: all other assays above

O=C(c1ccc(O)cc1)c1ccc(O)cc1O
active: [2] 68.5 µM | [4] 86.2 µM | [5] 72.9 µM
inactive: [1] | [2] | [4] | [5]

NC(CO)(CO)CO
not listed: [6] | [8] | [9]
inactive: all other assays above

CC(=O)C=CC1C(C)=CCC(C)C1(C)C (stereo unspecified)
inactive: [1] | [6] | [4] | [7] | [5]

C=C(C)c1cccc(C(C)(C)N=C=O)c1
inactive: [1] | [6] | [4] | [7] | [5]

O=C(Cl)c1cc(C(=O)Cl)cc(C(=O)Cl)c1
inactive: [1] | [2] | [3] | [4] | [7]

CC1(C)S[C@@H]2[C@H](NC(=O)COc3ccccc3)C(=O)N2[C@H]1C(=O)O
inactive: [1] | [2] | [3] | [4] | [5]

CCCCCCCCCCCCCCCCCC#N
inactive: [1] | [2] | [3] | [4] | [7]

COc1ccc([C@@H]2CC(=O)c3c(O)cc(O[C@@H]4O[C@H](CO[C@@H]5O[C@@H](C)[C@H](O)[C@@H](O)[C@H]5O)[C@@H](O)[C@H](O)[C@H]4O)cc3O2)cc1OC
inactive: [1] | [2] | [3] | [4] | [7]

CC(C)c1ccc(C#N)cc1
inactive: [1] | [6] | [7] | [5]

N#[N+]c1ccc2c(S(=O)(=O)[O-])cccc2c1O
not listed: [6] | [8] | [9]
inactive: all other assays above

O=C(OCC1CCC2OC2C1)C1CCC2OC2C1 (stereo unspecified)
inactive: [1] | [2] | [3] | [4] | [7]

CCOC(=O)c1ccccc1C(=C1C=C(Br)C(=O)C(Br)=C1)c1cc(Br)c(O)c(Br)c1
active: [1] 10.2 µM | [2] 10.4 µM | [3] 9.49 µM | [4] 15.2 µM | [5] 8.23 µM
inactive: [7]

NC(=O)NNC(N)=O
inactive: [1] | [2] | [3] | [4] | [7]

O=C1c2ccccc2C(=O)C1c1nc2ccccc2c(Br)c1O
inactive: [1] | [6] | [3] | [7] | [5]

CCO[Si](CCCN=C=O)(OCC)OCC
inactive: [1] | [2]

CO[Si](OC)(OC)c1ccccc1
inactive: [1] | [2] | [3] | [5]

O=C1CCCN1CCO
not listed: [6] | [8] | [9]
inactive: all other assays above

CCCCCCOc1cc(C)c(O)c(C)c1C
active: [3] 46.1 µM | [5] 82.5 µM
inactive: [1] | [6] | [4]

NNC(=O)c1cccc(C(=O)NN)c1
inactive: [1] | [2] | [3] | [4] | [5]

CCC(Cc1ccccc1)(C(=O)c1ccc(N2CCOCC2)cc1)N(C)C (stereo unspecified)
inactive: [1] | [2] | [3] | [7] | [5]

c1ccc(CNCc2ccccc2)cc1
inactive: [1] | [2] | [3]

O=Cc1ccc(CO)o1
not listed: [6] | [8] | [9]
inactive: all other assays above

CC(C)CC(O)Cc1ccccc1 (stereo unspecified)
inactive: [1] | [2] | [3] | [4] | [5]

C=C(C)[C@@H]1CCC2=CCC[C@@H](C)[C@]2(C)C1
inactive: [1] | [6] | [3] | [4] | [5]

CCC(CC)C(=O)O
inactive: [1] | [6] | [7]

CCCOCCOCCOCCO
not listed: [6] | [8] | [9]
inactive: all other assays above

c1ccc(-c2ccccn2)nc1
not listed: [6] | [8] | [9]
inactive: all other assays above

c1ccc2c(c1)ccc1cc3c(ccc4ccccc43)cc12
not listed: [6]
inactive: all other assays above

CC(=O)c1ccc[nH]1
inactive: [1] | [2] | [3] | [4] | [5]

C1=Cc2ccccc2C1
inactive: [1] | [6] | [3] | [7]
active: [8] 43.6 µM

O=C1CCCCCCCCCCC(=O)OCCO1
inactive: [1] | [2] | [4] | [7] | [5]

O=c1c2ccccc2nnn1CCl
not listed: [1] | [8] | [9]
inactive: all other assays above

CC(C)CCCC(C)CC=O (stereo unspecified)
inactive: [1] | [3] | [4] | [7]

CCc1nccnc1C
inactive: [1] | [3] | [7]

Cc1cccc(N)n1
inactive: [1] | [3] | [4] | [7] | [5]

CC(=O)OCC(C)OC(C)=O (stereo unspecified)
inactive: [1] | [2] | [4] | [5]

CCC(=O)Oc1ccc(/C(CC)=C(\CC)c2ccc(OC(=O)CC)cc2)cc1
inactive: [7] | [5]
active: [1] 6.81 µM | [2] 16.4 µM | [4] 5.08 µM

COC(=O)c1cc(Cl)ccc1[N+](=O)[O-]
inactive: [1] | [2] | [4] | [5]

O=C1CC2CC1C1CCCC21 (stereo unspecified)
inactive: [1] | [3] | [4]

Cc1cc(C)c(C)cc1C
inactive: [1] | [2] | [4] | [7] | [5]

CCN(CC#N)c1cccc(C)c1
inactive: [1] | [3] | [4] | [5]

Cc1cc(C)c(C(=O)O)c(C)c1
inactive: [1] | [2] | [4] | [5]

Cc1cnc(NC(=O)C2=C(O)c3ccccc3S(=O)(=O)N2C)s1
inactive: [1] | [2] | [4] | [5]

CN(C)CCCN(C)C
inactive: [1] | [2] | [4] | [7] | [5]
